A short description of experiment [1]: qHTS assay to identify aromatase inhibitors - cell viability counter screen (AID 743084).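 Note: cells stimulated with testosterone during compound exposure; nearly all actives have a fitted effect of over 55% in size.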
Experiment [2] has as its target Aryl hydrocarbon receptor (Homo sapiens) (UniProt P35869). The experiment can be described thus: qHTS assay to identify small molecule that activate the aryl hydrocarbon receptor (AhR) signaling pathway (AID 743085).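 Note: HG2L7.5c1 human HepG2 liver cells with stably integrated DRE-driven firefly reporter; series mostly up to about 70 µM; nearly all actives have a fitted effect of over 15% in size.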 The method, boiled down:
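Luminescence (ONE-Glo) from a dioxin-responsive-element luciferase reporter in HG2L7.5c1 HepG2 cells after 24 hr compound exposure at 37C; viability measured by CellTiter-Fluor fluorescence beforehand.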
In general terms: Quantitative high-throughput screening tests each substance at several concentrations.

Experiment [3] in a line: qHTS assay to identify small molecule that activate the aryl hydrocarbon receptor (AhR) signaling pathway - cell viability counter screen (AID 743086). Note: series mostly up to about 70 µM; nearly all actives have a fitted effect of over 45% in size. The procedure, abridged: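 Cytotoxicity counter screen: CellTiter-Fluor signal (30 min, 37 C) in 4000 HepG2 cells/well carrying the DRE-luciferase reporter, following 24 h compound exposure at 37 C.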
The target in experiment [4] is Peroxisome proliferator-activated receptor gamma (Homo sapiens) (UniProt P37231). Nature of the experiment: qHTS assay to identify small molecule agonists of the peroxisome proliferator-activated receptor gamma (PPARg) signaling pathway (AID 743094; active = well fitted activation curve with a large enough effect in the signal ratio in the repeat runs, not every such curve was filed as active; the % refers to the signal ratio; note: potency is the fitted concentration of half-maximal effect). The procedure, abridged:
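GeneBLAzer PPARg UAS-bla HEK293H cells were plated, rested 5 h, then exposed to compounds for 17 h at 37C. Beta-lactamase activity was read by LiveBLAzer B/G FRET substrate fluorescence after 1 h at room temperature.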

The target is the same in experiment [5]. The experiment can be described thus: qHTS assay to identify small molecule antagonists of the peroxisome proliferator-activated receptor gamma (PPARg) signaling pathway (AID 743191; calls by dose curve; note: nearly all actives have a fitted effect of over 30% in size; note: potency is the fitted concentration of half-maximal effect). The method, boiled down: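 Beta-lactamase reporter under UAS control in HEK293H PPARg-bla cells; compound treatment 17 h at 37C. Read-out: fluorescence intensity after 1 h room-temperature incubation with LiveBLAzer B/G FRET substrate.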

Experiment [6] is described as follows: qHTS assay to identify small molecule antagonists of the peroxisome proliferator-activated receptor gamma (PPARg) signaling pathway - cell viability counter screen (AID 743194). Note: nearly all actives have a fitted effect of over 55% in size. The procedure, abridged:
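Viability was measured as CellTiter-Glo luminescence in GeneBLAzer PPARg UAS-bla HEK293H cells. These cells had been exposed 17 h at 37 C to compounds together with rosiglitazone at 50 nM final, with the beta-lactamase readout taken in the same wells.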

Experiment [7] in a line: qHTS assay for small molecule agonists of the antioxidant response element (ARE) signaling pathway (AID 743202; active = well fitted activation curve with a large enough effect in the signal ratio in the repeat runs, not every such curve was filed as active; the % refers to the signal ratio). The method, boiled down: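 Quantitative high-throughput format in HepG2 cells bearing an integrated ARE-beta-lactamase reporter. Compound exposure lasted 16 h at 37 C, and fluorescence was read 2 h after adding LiveBLAzer B/G substrate at room temperature.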
The nature of experiment [8]: qHTS assay for small molecule agonists of the antioxidant response element (ARE) signaling pathway - cell viability counter screen (AID 743203; calls by dose curve; note: nearly all actives have a fitted effect of over 55% in size). The method, boiled down:
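ARE-bla HepG2 cells were plated, rested 5 h at 37C/5% CO2, then exposed to compounds in DMSO for 16 h. Viability was read as CellTiter-Glo luminescence after 30 min at room temperature, in the same wells as the ARE screen.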

Experiment [9] is described as follows: qHTS assay for small molecule activators of the heat shock response signaling pathway - cell viability counter screen (AID 743209). Note: nearly all actives have a fitted effect of over 50% in size. The procedure, abridged:
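HSE-bla HeLa cells plated overnight, then exposed to Tox21 compounds (23 nL in DMSO) for 5 h at 37 C. After the bla reporter read, CellTiter-Glo was added in the same wells and luminescence read after 30 min at room temperature.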

Experiment [10] is described as follows: qHTS assay for small molecule activators of the heat shock response signaling pathway (AID 743210; active = well fitted activation curve with a large enough effect in the signal ratio in the repeat runs, with a control signal flat, not every such curve was filed as active; the % refers to the signal ratio;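 note: HeLa cells with beta-lactamase reporter driven by heat shock elements; series mostly up to about 63 µM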). The procedure, abridged: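 HeLa HSE-bla cells, overnight plating; cpd in DMSO 5 h, 37 C; LiveBLAzer B/G FRET substrate 2.5 h RT; fluorescence intensity read.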

Inconclusive results are not listed. Active and inactive are the calls of the source. Unless noted, calls come from the whole dose curve; as a rule, active = well fitted curve in the direction sought with a large enough effect in the repeat runs; inconclusive = weak or mixed curves; inactive = no such curve, though single readings can be large; an effect the other way counts as inactive or inconclusive.

Chain of Aryl hydrocarbon receptor (Homo sapiens) (P35869 whole entry, looked up): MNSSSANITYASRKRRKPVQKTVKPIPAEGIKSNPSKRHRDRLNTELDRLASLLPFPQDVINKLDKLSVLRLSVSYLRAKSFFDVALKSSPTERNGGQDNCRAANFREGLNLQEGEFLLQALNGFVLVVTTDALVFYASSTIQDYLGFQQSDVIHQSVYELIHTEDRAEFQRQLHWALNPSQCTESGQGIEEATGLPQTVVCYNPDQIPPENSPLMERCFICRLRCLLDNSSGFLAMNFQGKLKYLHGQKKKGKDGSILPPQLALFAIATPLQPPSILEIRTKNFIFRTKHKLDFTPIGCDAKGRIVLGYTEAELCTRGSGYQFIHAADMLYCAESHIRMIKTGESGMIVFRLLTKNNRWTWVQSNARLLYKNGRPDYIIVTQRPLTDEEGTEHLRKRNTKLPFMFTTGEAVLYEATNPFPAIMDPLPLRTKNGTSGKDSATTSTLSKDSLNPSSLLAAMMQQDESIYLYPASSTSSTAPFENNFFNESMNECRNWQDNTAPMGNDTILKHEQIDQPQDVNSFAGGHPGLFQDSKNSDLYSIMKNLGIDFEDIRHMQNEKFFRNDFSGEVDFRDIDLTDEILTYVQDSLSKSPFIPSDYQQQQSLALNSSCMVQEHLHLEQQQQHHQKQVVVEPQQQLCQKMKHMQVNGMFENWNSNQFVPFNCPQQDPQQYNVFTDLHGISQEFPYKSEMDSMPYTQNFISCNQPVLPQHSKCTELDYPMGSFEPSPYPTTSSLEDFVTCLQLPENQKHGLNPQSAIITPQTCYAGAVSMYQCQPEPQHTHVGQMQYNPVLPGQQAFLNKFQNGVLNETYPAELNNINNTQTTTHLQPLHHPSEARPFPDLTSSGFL
Chain of Peroxisome proliferator-activated receptor gamma (Homo sapiens) (P37231 whole entry, looked up): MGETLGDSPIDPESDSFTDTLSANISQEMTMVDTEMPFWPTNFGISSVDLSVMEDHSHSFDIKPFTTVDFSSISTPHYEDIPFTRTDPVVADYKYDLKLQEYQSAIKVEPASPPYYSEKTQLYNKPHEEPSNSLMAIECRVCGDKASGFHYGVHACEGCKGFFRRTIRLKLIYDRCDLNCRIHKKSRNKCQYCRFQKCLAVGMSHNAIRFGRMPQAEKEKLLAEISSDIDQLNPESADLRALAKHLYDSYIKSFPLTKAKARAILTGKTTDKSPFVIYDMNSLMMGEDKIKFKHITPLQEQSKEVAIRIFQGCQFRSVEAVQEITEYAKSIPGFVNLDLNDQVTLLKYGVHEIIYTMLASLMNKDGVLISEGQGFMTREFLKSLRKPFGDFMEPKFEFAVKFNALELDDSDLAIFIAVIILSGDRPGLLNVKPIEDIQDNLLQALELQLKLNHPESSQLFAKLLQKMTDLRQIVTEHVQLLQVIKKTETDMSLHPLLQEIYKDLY

With `CC(C)(C)c1cccc(O)c1`, the Potency entry in experiment [1], in experiment [2], in experiment [4], in experiment [5], in experiment [6] and in [7] was “inactive” each time. Besides, in [8], the Potency entry was “inactive”. The molecule was classed as inactive in experiment [3].

On to `CN(CC1(C)CCCO1)S(=O)(=O)c1ccc(Cl)c(S(N)(=O)=O)c1` (centres undefined), for which the Potency result in experiment [1], in [2], in [4], in experiment [5], in experiment [6] and in [8] was “inactive” in each case. Moreover, the Potency entry in [10] is “inactive”. Also, the result in experiment [3] and in [9] was inactive.

Consider `CCCNC(C)(C)COC(=O)c1ccccc1`, for which the Potency entry in experiment [1], in [2], in experiment [5], in experiment [6], in experiment [7] and in [8] was “inactive” each time. Also, the Potency result in experiment [10] was “inactive”. The outcome in experiment [3] and in experiment [9] was inactive. Moreover, the Potency in experiment [4] was 0.338 µM (active).

`CC1=C(O)C(=O)OC1C` (centres undefined): the Potency result in experiment [1], in experiment [2], in experiment [4], in [5], in [6] and in experiment [8] was “inactive” each time. Moreover, the molecule was classed as inactive in [3] and in experiment [9].

On to `COc1cc(Cl)ccc1Cl`, for which the Potency entry in [1], in [2], in experiment [4], in experiment [5], in [6] and in experiment [7] was “inactive” in each case. In addition, the Potency result in experiment [8] and in [10] was “inactive” each time. For the same molecule, the molecule was classed as inactive in experiment [3] and in experiment [9].

For `CC1(C)O[C@@H]2C[C@H]3[C@@H]4CCC5=CC(=O)CC[C@]5(C)[C@@]4(F)[C@@H](O)C[C@]3(C)[C@]2(C(=O)CCl)O1`, the Potency entry in experiment [1], in experiment [2], in [4], in experiment [5], in experiment [6] and in experiment [8] was “inactive” in each case. The call in [3] and in experiment [9] was inactive.

With `CCN1CC(CCN2CCOCC2)C(c2ccccc2)(c2ccccc2)C1=O` (centres undefined), the Potency entry in [1], in experiment [2], in [4], in experiment [5], in experiment [6] and in [8] was “inactive” in each case. Moreover, the Potency result in experiment [10] was “inactive”. The molecule was called inactive in experiment [3] and in experiment [9].

Regarding `Oc1ccccc1C=NCc1ccccc1`, the Potency entry in [1], in experiment [2], in experiment [4], in experiment [5], in experiment [6] and in experiment [7] was “inactive” throughout. The Potency result in experiment [8] and in [10] was “inactive” in each case. Further, the outcome in [3] and in experiment [9] was inactive.

As for `CC/C=C\CCOC(=O)CCCCC`, the Potency result in experiment [1], in experiment [2], in experiment [4], in [5], in experiment [6] and in experiment [8] was “inactive” in each case. In addition, the Potency result in [10] was “inactive”. Besides, the molecule was classed as inactive in experiment [3] and in [9].

`CCCCCCCCc1ccc(S(=O)(=O)O)cc1`: the Potency entry in experiment [1], in experiment [2], in experiment [4], in experiment [6] and in experiment [8] was “inactive” each time. Besides, in [3], the molecule was classed as inactive. Besides, the Potency in experiment [5] is 43.3 µM (active).

Take `CC1=CC(=O)CC(C)(C)C1=O`: the Potency result in experiment [1], in experiment [2], in [4], in experiment [5], in [6] and in experiment [8] was “inactive” each time. Moreover, in [10], the Potency result was “inactive”. For the same molecule, the molecule was classed as inactive in [3] and in experiment [9].

For the molecule `ICCc1ccccc1`, the Potency entry in experiment [1], in [2], in experiment [4], in [5], in experiment [6] and in [7] was “inactive” each time. In addition, the Potency result in experiment [8] and in experiment [10] was “inactive” each time. The call in [3] was inactive.

With `OCCN1CCN(CCO)CC1`, the Potency entry in [1], in experiment [2], in experiment [4], in [5], in experiment [7] and in experiment [8] was “inactive” in each case. For the same molecule, in experiment [10], the Potency result was “inactive”. In addition, the outcome in experiment [3] and in experiment [9] was inactive.

Turning to `Cc1ccc(C(C)C)cc1O`, the Potency result in experiment [1], in experiment [2], in experiment [4], in [6], in experiment [7] and in experiment [8] was “inactive” throughout. The Potency entry in experiment [10] was “inactive”. In addition, the molecule was classed as inactive in experiment [3] and in [9].

On to `C[C@]12CCC(=O)C=C1CC[C@@H]1[C@@H]2CC[C@@]2(C)[C@H]1CC[C@]2(O)C(=O)CO`, for which the Potency result in experiment [1], in experiment [2], in experiment [4], in [6], in experiment [7] and in [8] was “inactive” each time. Moreover, in experiment [10], the Potency result was “inactive”. Besides, the molecule was classed as inactive in experiment [3] and in experiment [9].

Consider `CCCCOc1cc(C(=O)NCCN(CC)CC)c2ccccc2n1`, for which the Potency entry in experiment [1], in [2], in [4], in [5], in experiment [8] and in experiment [10] was “inactive” in each case. Moreover, the outcome in [3] and in experiment [9] was inactive.

`CCCCN1C[C@H](O)[C@@H](O)[C@H](O)[C@H]1CO`: the Potency entry in [1], in [2], in experiment [4], in [6], in [7] and in experiment [8] was “inactive” in each case. Further, in [10], the Potency entry is “inactive”. Moreover, the molecule was called inactive in experiment [3] and in experiment [9].

For `CN1CCN(C2=Nc3ccccc3Oc3ccc(Cl)cc32)CC1`, the Potency result in experiment [1], in [2], in experiment [4], in experiment [6], in experiment [7] and in experiment [8] was “inactive” each time. In addition, the Potency entry in experiment [10] was “inactive”. Also, the molecule was called inactive in [3] and in experiment [9].

On to `O=C(O)[C@@H](O)[C@H](O)[C@H](O)[C@@H](O)C(=O)O`, for which the Potency entry in experiment [1], in experiment [2], in [4], in experiment [6], in experiment [7] and in experiment [8] was “inactive” each time. Moreover, the Potency result in experiment [10] is “inactive”. Also, the molecule was classed as inactive in experiment [3].

Turning to `CCc1nnc(NS(=O)(=O)c2ccc(N)cc2)s1`, the Potency result in experiment [1], in experiment [2], in experiment [4], in [5], in experiment [7] and in [8] was “inactive” in each case. In addition, the molecule was called inactive in experiment [3] and in experiment [9].

As for `CCCCCCCCCC/C=C/C#N`, the Potency entry in experiment [1], in experiment [2], in [4], in experiment [5] and in [8] was “inactive” in each case. Also, the molecule was called inactive in [3] and in experiment [9].

As for `COc1nc(C)nc(NC(=O)NS(=O)(=O)c2ccccc2OCCCl)n1`, the Potency entry in experiment [1], in experiment [2], in experiment [4], in experiment [5], in experiment [8] and in experiment [10] was “inactive” in each case. For the same molecule, the call in [3] and in experiment [9] was inactive.

In the case of `CC(C)c1ccccc1`, the Potency result in experiment [1], in experiment [2], in [4], in experiment [6], in experiment [7] and in [8] was “inactive” in each case. Further, the molecule was called inactive in [3].

In the case of `C[C@@H]1CN(c2c(F)c(N)c3c(=O)c(C(=O)O)cn(C4CC4)c3c2F)C[C@H](C)N1`, the Potency result in experiment [1], in experiment [2], in experiment [4], in experiment [5] and in experiment [8] was “inactive” each time. In addition, the call in [3] and in experiment [9] was inactive.

Consider `CN1C(=O)CC(c2ccccc2)C1=O` (centres undefined), for which the Potency result in experiment [1], in experiment [2], in [4], in [6], in experiment [7] and in experiment [8] was “inactive” each time. For the same molecule, the Potency result in [10] is “inactive”. Moreover, the molecule was classed as inactive in experiment [3] and in experiment [9].

On to `CN(C)Cc1ccccc1`, for which the Potency result in [1], in [2], in experiment [4], in experiment [6], in experiment [7] and in experiment [8] was “inactive” in each case. Besides, in experiment [10], the Potency entry is “inactive”. Moreover, the molecule was classed as inactive in experiment [3] and in [9].

With `CCN(CC)C(=O)N(CC)CC`, the Potency result in [1], in experiment [2], in [4], in experiment [5], in experiment [8] and in [10] was “inactive” throughout. Further, the outcome in experiment [3] and in [9] was inactive.

For `Cc1cccc(C)c1NC(=O)CN1CCCCCC1`, the Potency result in experiment [1], in [2], in [4], in [6], in experiment [7] and in [8] was “inactive” each time. Moreover, the Potency result in [10] was “inactive”. The molecule was called inactive in experiment [3] and in [9].

(Values after PubChem BioAssay (Tox21).)
